# Test results from PubChem BioAssay (NCATS).
# Results filed as inconclusive are left out. Unmarked numbers belong to inactive results. The source made the active and inactive calls. Calls come from the whole dose curve; as a rule, active = well fitted cell-killing curve with a large enough effect; inconclusive = small, poorly fitted or top-dose-only effect, or effect the other way; inactive = no such curve, though single readings can be large or run the other way.
# How the values were obtained:
# [1] = Quantitative High-Throughput drug screen in 47 multiple myeloma cell lines against the NCATS MIPE library collection: L363_DSMZ cell viability assay (AID 1918984); conditions: L363 myeloma viability, CellTiter-Glo ATP luminescence, 48 h; viability (% of control): at 45.8 µM (top of the series); note: nearly all actives have a fitted effect of over 40% in size
# Method in brief: (§1)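 Readout: median RLU from CellTiter-Glo after 5 min at room temperature. Preceding step was 48 h drug treatment of 500 cells/well at 37 °C, 5% CO2, with DMSO-only and media-only control wells.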
# [2] = Quantitative High-Throughput drug screen in 47 multiple myeloma cell lines against the NCATS MIPE library collection: KMS34_JCRB cell viability assay (AID 1918985); note: nearly all actives have a fitted effect of over 40% in size
# Method in brief: as §1
# [3] = Quantitative High-Throughput drug screen in 47 multiple myeloma cell lines against the NCATS MIPE library collection: OPM1_PLB cell viability assay (AID 1918989); note: nearly all actives have a fitted effect of over 40% in size
# Method in brief: as §1
# [4] = Quantitative High-Throughput drug screen in 47 multiple myeloma cell lines against the NCATS MIPE library collection: SKMM1_PLB cell viability assay (AID 1919863); conditions: SKMM1 myeloma viability, CellTiter-Glo ATP, 48 h; viability: active compounds read low; note: nearly all actives have a fitted effect of over 35% in size
# Method in brief: as §1
# [5] = Quantitative High-Throughput drug screen in 47 multiple myeloma cell lines against the NCATS MIPE library collection: U266_ATCC cell viability assay (AID 1919864); note: nearly all actives have a fitted effect of over 35% in size
# Method in brief: as §1
# [6] = Quantitative High-Throughput drug screen in 47 multiple myeloma cell lines against the NCATS MIPE library collection: XG6_PLB cell viability assay (AID 1919865); note: nearly all actives have a fitted effect of over 40% in size
# Method in brief: as §1
# [7] = Quantitative High-Throughput drug screen in 47 multiple myeloma cell lines against the NCATS MIPE library collection: XG1_PLB cell viability assay (AID 1919866); note: nearly all actives have a fitted effect of over 35% in size
# Method in brief: as §1
# [8] = Quantitative High-Throughput drug screen in 47 multiple myeloma cell lines against the NCATS MIPE library collection: PCM6_Riken cell viability assay (AID 1919870); note: nearly all actives have a fitted effect of over 30% in size
# Method in brief: as §1
# [9] = Quantitative High-Throughput drug screen in 47 multiple myeloma cell lines against the NCATS MIPE library collection: KMS28BM_JCRB cell viability assay (AID 1919874); note: nearly all actives have a fitted effect of over 35% in size
# Method in brief: as §1
# [10] = Quantitative High-Throughput drug screen in 47 multiple myeloma cell lines against the NCATS MIPE library collection: OCIMY7_PLB cell viability assay (AID 1918987); conditions: OCI-MY7 myeloma viability, CellTiter-Glo ATP, 48 h; viability (% of DMSO): at 45.8 µM (top of the series); note: nearly all actives have a fitted effect of over 65% in size
# Method in brief: as §1
# [11] = Quantitative High-Throughput drug screen in 47 multiple myeloma cell lines against the NCATS MIPE library collection: OCIMY5_PLB cell viability assay (AID 1918988); note: nearly all actives have a fitted effect of over 65% in size
# Method in brief: as §1
# [12] = Quantitative High-Throughput drug screen in 47 multiple myeloma cell lines against the NCATS MIPE library collection: VP6_DJ cell viability assay (AID 1919867); note: nearly all actives have a fitted effect of over 40% in size
# Method in brief: as §1
# [13] = Quantitative High-Throughput drug screen in 47 multiple myeloma cell lines against the NCATS MIPE library collection: PE2_PLB cell viability assay (AID 1919869); note: nearly all actives have a fitted effect of over 35% in size
# Method in brief: as §1
# [14] = Quantitative High-Throughput drug screen in 47 multiple myeloma cell lines against the NCATS MIPE library collection: UTMC2_PLB cell viability assay (AID 1919868); conditions: CellTiter-Glo ATP luminescence, 48 h; viability (% of DMSO control): at 45.8 µM (top of the series); note: nearly all actives have a fitted effect of over 55% in size
# Method in brief: as §1
# [15] = Quantitative High-Throughput drug screen in 47 multiple myeloma cell lines against the NCATS MIPE library collection: RPMI8226_ATCC cell viability assay (AID 1919871); note: nearly all actives have a fitted effect of over 30% in size
# Method in brief: as §1
# [16] = Quantitative High-Throughput drug screen in 47 multiple myeloma cell lines against the NCATS MIPE library collection: OPM2_DSMZ cell viability assay (AID 1919872); note: nearly all actives have a fitted effect of over 30% in size
# Method in brief: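 Myeloma cells (500 per well) were exposed to MIPE 4.0 compounds by pin transfer and incubated 48 hours at 37C, 5% CO2. Viability was read as ATP by CellTiter-Glo luminescence, normalised to DMSO (100%) and media-only (0%) wells.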
# [17] = Quantitative High-Throughput drug screen in 47 multiple myeloma cell lines against the NCATS MIPE library collection: KMS11_JCRBsus cell viability assay (AID 1919873); note: nearly all actives have a fitted effect of over 50% in size
# Method in brief: as §1
# Potency is the fitted concentration of half-maximal effect.
SMILES,Potency [1],Potency [2],Potency [3],viability [4],Potency [5],Potency [6],Potency [7],Potency [8],Potency [9],Potency [10],Potency [11],Potency [4],Potency [12],Potency [13],Potency [14],Potency [15],Potency [16],Potency [17]
CCC=CC[C@H]1C(=O)CC[C@@H]1CC(=O)OC,inactive,inactive,inactive,144%,inactive,inactive,inactive,inactive,inactive,,,,,,,,,
CC(=O)Nc1cccc(-n2c(=O)n(C3CC3)c(=O)c3c(Nc4ccc(I)cc4F)n(C)c(=O)c(C)c32)c1,5.9 µM (active),,0.296 µM (active),,1.48 µM (active),0.332 µM (active),0.0418 µM (active),,inactive,0.0132 µM (active),inactive,3.72 µM (active),inactive,0.296 µM (active),,,,
CS(=O)(=O)c1ccc(C2=C(c3ccccc3)C(=O)OC2)cc1,inactive,inactive,inactive,152%,,inactive,,inactive,inactive,,,,,,inactive,inactive,inactive,inactive
O=c1[nH]nc(OCCCc2ccc(Cl)cc2)c(NCc2cccnc2)c1Br,3.72 µM (active),,4.69 µM (active),,7.43 µM (active),2.96 µM (active),9.35 µM (active),4.69 µM (active),20.9 µM (active),7.43 µM (active),18.7 µM (active),18.7 µM (active),9.35 µM (active),9.35 µM (active),,20.9 µM (active),23.5 µM (active),5.26 µM (active)
NC(=O)c1noc([C@H](CCCC2CCCCC2)CC(=O)NO)n1,inactive,,23.5 µM (active),,20.9 µM (active),23.5 µM (active),16.6 µM (active),16.6 µM (active),inactive,3.32 µM (active),16.6 µM (active),13.2 µM (active),,18.7 µM (active),,10.5 µM (active),20.9 µM (active),
CC(=O)N1CCN(c2ccc(OCc3nn(C)c(C)c3-c3cccc4c(CCCOc5cc(C)c(Cl)c(C)c5)c(C(=O)O)n(Cc5cccnc5)c34)cc2)CC1,18.7 µM (active),,7.43 µM (active),,20.9 µM (active),5.9 µM (active),5.9 µM (active),16.6 µM (active),9.35 µM (active),0.833 µM (active),20.9 µM (active),,10.5 µM (active),,7.43 µM (active),inactive,inactive,20.9 µM (active)
CCCCn1c(=O)n(Cc2ccccc2F)c(=O)c2[nH]c(Cc3ccc(NC(C)=O)cc3)nc21,inactive,5.9 µM (active),,,18.7 µM (active),inactive,,,inactive,,11.8 µM (active),,inactive,inactive,,inactive,inactive,
Cc1nc(NC(=O)N2CCC[C@@H]2C(N)=O)sc1-c1csc(C(C)(C)C)n1,0.833 µM (active),,14.8 µM (active),,9.35 µM (active),4.69 µM (active),3.32 µM (active),4.69 µM (active),,3.32 µM (active),14.8 µM (active),,,5.9 µM (active),,,,
CCN1C[C@H](C)n2c(c(O)c3c(=O)n(Cc4ccc(F)c(Cl)c4)nc(C(=O)NC)c32)C1=O,inactive,inactive,inactive,,inactive,inactive,,,13.2 µM (active),,,,,inactive,inactive,,inactive,
COC(=O)Nc1ccc(-c2nc(N3CCOCC3)c3cnn(C4CCN(C(=O)OC)CC4)c3n2)cc1,0.0935 µM (active),,0.372 µM (active),,1.32 µM (active),,0.296 µM (active),1.87 µM (active),0.59 µM (active),0.0235 µM (active),1.18 µM (active),11.8 µM (active),0.148 µM (active),0.332 µM (active),0.059 µM (active),0.332 µM (active),,0.166 µM (active)
CN1CCN(c2cccc(Nc3nc4c(-c5ccc(S(C)(=O)=O)cc5)cccn4n3)c2)CC1,3.32 µM (active),,2.35 µM (active),,3.32 µM (active),0.833 µM (active),0.372 µM (active),7.43 µM (active),0.743 µM (active),0.743 µM (active),4.69 µM (active),18.7 µM (active),0.743 µM (active),1.05 µM (active),,,,
NC[C@H]1O[C@H](O[C@@H]2[C@@H](O)[C@@H](O[C@H]3O[C@H](CO)[C@@H](O)[C@H](N)[C@@H]3O)[C@H](N)C[C@@H]2N)[C@H](O)[C@@H](O)[C@H]1O,inactive,inactive,,120%,,inactive,inactive,inactive,inactive,,,,16.6 µM (active),inactive,,,inactive,inactive
Cc1cc(CS(=O)(=O)c2ccccc2)cc(OCc2ccc(CN3CCC[C@H]3CO)cc2)c1,8.33 µM (active),inactive,20.9 µM (active),,,,,,inactive,,,,0.296 µM (active),,,,inactive,
